Test results taken from the supplement of paper PMC3545927.
Some of the results follow. No count for the full screen is at hand.

Target: furin, P09958
Test: furin cleavage Z-score vs untreated control; higher = more cleavage, active = 3.5 or more, inactive = 1 or less, 8 variable residues between constant flanks
Procedure, shortened: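 Sequencing of released DNA, tagged with adapters by PCR, gave read counts used as abundance. That DNA was freed when purified furin cut N-terminally bead-bound 8-mer peptides fused to a cDNA oligonucleotide, in 0.01 ml reactions at 1:10 enzyme:substrate in 50 mM HEPES pH 7.5 with CaCl2 and NaCl, lasting 7.5, 15 or 30 min. The cleavage Z-score was the lowess-adjusted log count versus furin-free reactions, scaled by median absolute deviation.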

Sequence of furin, P09958 (P09958 whole entry): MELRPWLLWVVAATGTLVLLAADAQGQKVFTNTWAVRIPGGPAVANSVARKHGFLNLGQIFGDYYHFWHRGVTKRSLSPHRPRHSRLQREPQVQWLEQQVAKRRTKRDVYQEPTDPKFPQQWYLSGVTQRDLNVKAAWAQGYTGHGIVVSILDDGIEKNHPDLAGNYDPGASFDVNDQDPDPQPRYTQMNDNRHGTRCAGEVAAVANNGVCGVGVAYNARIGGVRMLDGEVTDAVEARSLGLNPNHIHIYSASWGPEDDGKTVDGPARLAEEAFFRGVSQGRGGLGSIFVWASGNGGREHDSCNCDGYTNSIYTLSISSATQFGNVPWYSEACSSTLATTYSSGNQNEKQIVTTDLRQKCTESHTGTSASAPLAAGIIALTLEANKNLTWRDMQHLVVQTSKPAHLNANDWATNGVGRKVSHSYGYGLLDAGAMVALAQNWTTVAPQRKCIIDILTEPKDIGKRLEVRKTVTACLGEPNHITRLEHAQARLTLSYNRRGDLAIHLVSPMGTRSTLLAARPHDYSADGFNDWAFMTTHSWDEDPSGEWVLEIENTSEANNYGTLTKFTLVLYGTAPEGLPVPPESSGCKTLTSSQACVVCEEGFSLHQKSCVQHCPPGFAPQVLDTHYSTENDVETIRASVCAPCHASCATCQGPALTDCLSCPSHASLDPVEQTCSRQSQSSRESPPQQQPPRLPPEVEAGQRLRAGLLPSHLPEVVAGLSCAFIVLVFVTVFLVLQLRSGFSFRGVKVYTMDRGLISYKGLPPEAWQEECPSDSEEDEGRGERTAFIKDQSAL

## CAAYDIIICDAGNASASA [HC815]
7.5 min
  furin cleavage Z-score: -1.2 (inactive)
15 min
  furin cleavage Z-score: -0.574 (inactive)
30 min
  furin cleavage Z-score: -0.848 (inactive)

## CAVVGVVCAAAGNASASA [HC1107]
7.5 min
  furin cleavage Z-score: 0.556 (inactive)
15 min
  furin cleavage Z-score: -0.0757 (inactive)
30 min
  furin cleavage Z-score: -0.152 (inactive)

## CAVQGLLRFCAGNASASA [HC618]
7.5 min
  furin cleavage Z-score: -0.0765 (inactive)
15 min
  furin cleavage Z-score: 0.463 (inactive)
30 min
  furin cleavage Z-score: -0.436 (inactive)

## CALASRRYRGAGNASASA [FS-547]
7.5 min
  furin cleavage Z-score: -0.863 (inactive)
15 min
  furin cleavage Z-score: -0.493 (inactive)
30 min
  furin cleavage Z-score: -0.101 (inactive)

## CALARRSRRGAGNASASA [FS-816]
7.5 min
  furin cleavage Z-score: 7.83 (active)
15 min
  furin cleavage Z-score: 7.63 (active)
30 min
  furin cleavage Z-score: 6.48 (active)

## CAPFVSCQRGAGNASASA [HC1164]
7.5 min
  furin cleavage Z-score: 0.755 (inactive)
15 min
  furin cleavage Z-score: 0.834 (inactive)
30 min
  furin cleavage Z-score: -0.509 (inactive)

## CAIIKRSRRGAGNASASA [FS-1344]
7.5 min
  furin cleavage Z-score: 6.89 (active)
15 min
  furin cleavage Z-score: 7.38 (active)
30 min
  furin cleavage Z-score: 7.28 (active)

## CAGVPRSFRGAGNASASA [TR2]
7.5 min
  furin cleavage Z-score: 0.299 (inactive)
15 min
  furin cleavage Z-score: -0.905 (inactive)
30 min
  furin cleavage Z-score: -1.74 (inactive)

## CAPANRSRRGAGNASASA [FS-67]
7.5 min
  furin cleavage Z-score: 10.1 (active)
15 min
  furin cleavage Z-score: 11.8 (active)
30 min
  furin cleavage Z-score: 9.38 (active)

## CAIRKRDRRGAGNASASA [FS-1016]
7.5 min
  furin cleavage Z-score: 12 (active)
15 min
  furin cleavage Z-score: 13.2 (active)
30 min
  furin cleavage Z-score: 9.35 (active)

## CAIIKRSAWEAGNASASA [FS-2408]
7.5 min
  furin cleavage Z-score: -0.767 (inactive)
15 min
  furin cleavage Z-score: -0.224 (inactive)
30 min
  furin cleavage Z-score: -0.00284 (inactive)

## CAMEEKSQHLAGNASASA [HC11]
7.5 min
  furin cleavage Z-score: 0.661 (inactive)
15 min
  furin cleavage Z-score: -0.101 (inactive)
30 min
  furin cleavage Z-score: 0.52 (inactive)

## CATTPQSGSWAGNASASA [HC59]
7.5 min
  furin cleavage Z-score: -0.528 (inactive)
15 min
  furin cleavage Z-score: -0.454 (inactive)
30 min
  furin cleavage Z-score: -0.569 (inactive)

## CAGFTKVCGAAGNASASA [HC440]
7.5 min
  furin cleavage Z-score: 0.851 (inactive)
15 min
  furin cleavage Z-score: 0.701 (inactive)
30 min
  furin cleavage Z-score: -1.33 (inactive)

## CANSSIVYEAAGNASASA [HC265]
7.5 min
  furin cleavage Z-score: 0.639 (inactive)
15 min
  furin cleavage Z-score: -1.3 (inactive)
30 min
  furin cleavage Z-score: -0.329 (inactive)

## CAEVVTSGWVAGNASASA [HC2216]
7.5 min
  furin cleavage Z-score: 0.374 (inactive)
15 min
  furin cleavage Z-score: -0.391 (inactive)
30 min
  furin cleavage Z-score: -0.0659 (inactive)

## CARVARHAAPAGNASASA [FS-2193]
7.5 min
  furin cleavage Z-score: 7.61 (active)
15 min
  furin cleavage Z-score: 8.49 (active)
30 min
  furin cleavage Z-score: 8.42 (active)

## CAGRGRGGGGAGNASASA [NG4]
7.5 min
  furin cleavage Z-score: 0.497 (inactive)
15 min
  furin cleavage Z-score: -0.137 (inactive)
30 min
  furin cleavage Z-score: 0.673 (inactive)

## CAGTPCSGSWAGNASASA [HC1836]
7.5 min
  furin cleavage Z-score: -0.934 (inactive)
15 min
  furin cleavage Z-score: -0.454 (inactive)
30 min
  furin cleavage Z-score: -1.18 (inactive)

## CAGREILLGPAGNASASA [HC664]
7.5 min
  furin cleavage Z-score: -0.781 (inactive)
15 min
  furin cleavage Z-score: -0.532 (inactive)
30 min
  furin cleavage Z-score: 0.339 (inactive)

## CARVARVAREAGNASASA [FS-1799]
7.5 min
  furin cleavage Z-score: 7.74 (active)
15 min
  furin cleavage Z-score: 5.71 (active)
30 min
  furin cleavage Z-score: 5.82 (active)

## CARVARVRGGAGNASASA [FS-1938]
7.5 min
  furin cleavage Z-score: -0.221 (inactive)
15 min
  furin cleavage Z-score: -0.337 (inactive)
30 min
  furin cleavage Z-score: -1.51 (inactive)

## CARQAEVIAPAGNASASA [HC1031]
7.5 min
  furin cleavage Z-score: 0.765 (inactive)
15 min
  furin cleavage Z-score: 1.4
30 min
  furin cleavage Z-score: -0.146 (inactive)

## CAGRGRERRWAGNASASA [FS-333]
7.5 min
  furin cleavage Z-score: 6.35 (active)
15 min
  furin cleavage Z-score: 9.27 (active)
30 min
  furin cleavage Z-score: 8.33 (active)

## CAGRERMAREAGNASASA [FS-332]
7.5 min
  furin cleavage Z-score: 5.27 (active)
15 min
  furin cleavage Z-score: 6.35 (active)
30 min
  furin cleavage Z-score: 5.57 (active)

## CADFERKAREAGNASASA [FS-222]
7.5 min
  furin cleavage Z-score: 0.924 (inactive)
15 min
  furin cleavage Z-score: 0.123 (inactive)
30 min
  furin cleavage Z-score: 0.387 (inactive)

## CARVDRDVAPAGNASASA [FS-2616]
7.5 min
  furin cleavage Z-score: 0.776 (inactive)
15 min
  furin cleavage Z-score: -0.0435 (inactive)
30 min
  furin cleavage Z-score: 0.369 (inactive)

## CAPQARVAIKAGNASASA [HC1494]
7.5 min
  furin cleavage Z-score: 0.98 (inactive)
15 min
  furin cleavage Z-score: -0.346 (inactive)
30 min
  furin cleavage Z-score: 1.74
